The values that follow come from PubChem BioAssay (Tox21).

Results filed as inconclusive are left out. A structure can be active in one record and inactive in another. Active and inactive are the calls of the source. Unless noted, calls come from the whole dose curve.

A short description of assay [1]: qHTS assay to identify small molecule agonists of the vitamin D receptor (VDR) signaling pathway - cell viability counter screen (AID 743224; active = well fitted curve in the direction sought with a large enough effect in the repeat runs; an effect the other way counts as inactive or inconclusive; note: series mostly up to about 63 µM; nearly all actives have a fitted effect of over 50% in size). In a few lines:
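Plated VDR-bla cells (4 h, 37C) received compound, incubated 16 h, then LiveBLAzer substrate 2 h RT; CellTiter-Glo added afterwards, luminescence read at 30 min.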

A short description of assay [2]: qHTS assay to identify small molecule antagonists of the vitamin D receptor (VDR) signaling pathway - cell viability counter screen (AID 743225; active = well fitted curve in the direction sought with a large enough effect in the repeat runs; an effect the other way counts as inactive or inconclusive; note: nearly all actives have a fitted effect of over 50% in size). In a few lines: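 VDR-UAS-bla HEK 293T cells were plated and incubated 4 h at 37C, then dosed with compound plus 3 nM (final) 1-alpha,25-dihydroxyvitamin D3 for 16 h. After the 2 h beta-lactamase read, viability in the same wells was read as CellTiter-Glo luminescence after 30 min at room temperature.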
(qHTS replaces the single test concentration by a dilution series.)

A short description of assay [3]: qHTS assay to identify small molecule agonists of the NFkB signaling pathway (AID 1159509; active = well fitted curve in the direction sought with a large enough effect in the signal ratio in the repeat runs, not every such curve was filed as active; the % refers to the signal ratio; note: series mostly up to about 61 µM). In a few lines:
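ME-180 NFkB-bla, 2,000 cells/well, overnight plating; cpd pinned in DMSO, 5 h 37 C; B/G FRET substrate 1.5 h RT; ex 405, em 460/530 nm.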

Assay [4] can be described thus: qHTS assay to identify small molecule agonists of the NFkB signaling pathway - cell viability counter screen (AID 1159515). Note: series mostly up to about 61 µM; nearly all actives have a fitted effect of over 55% in size. In a few lines: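 Using the same wells as the NFkB reporter read, ME-180 NFkB-bla cells given compounds for 5 hr were assessed for viability via CellTiter-Glo, with luminescence taken after a 30 min room-temperature incubation.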
Assay [5] is described as follows: qHTS assay to identify small molecule agonists of the endoplasmic reticulum stress response signaling pathway (AID 1159516; active = well fitted activation curve with a large enough effect in the signal ratio in the repeat runs, not every such curve was filed as active; the % refers to the signal ratio). In a few lines:
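An ESRE-bla HeLa cell assay: compounds were pin-transferred from DMSO onto overnight-plated cells and left 5 hr at 37 C. Substrate was then loaded for 2 hr at room temperature before reading fluorescence at 460 nm and 530 nm.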

The nature of assay [6]: qHTS assay to identify small molecule agonists of the endoplasmic reticulum stress response signaling pathway - cell viability counter screen (AID 1159517).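 Note: HeLa cells carrying an ER stress response element beta-lactamase reporter; series mostly up to about 61 µM; nearly all actives have a fitted effect of over 50% in size.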 In a few lines:
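CellTiter-Glo was added to wells already read for beta-lactamase FRET, and luminescence was recorded 30 min later. Cells: ESRE-bla HeLa, 1,500 per well, compound exposure 5 hr at 37 C.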

Assay [7] is described as follows: qHTS assay to identify small molecule antagonists of the retinoid-related orphan receptor gamma (ROR-gamma) signaling pathway - cell viability counter screen (AID 1159520; active = well fitted curve in the direction sought with a large enough effect in the repeat runs; an effect the other way counts as inactive or inconclusive; note: nearly all actives have a fitted effect of over 50% in size). In a few lines: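 Tet-on ROR gamma CHO cells (1,000/well) were plated 4 hr, given compounds in DMSO for 2 hr at 37 C, then induced with 1 uM final doxycycline for 16 hr. Viability was read as ATP by CellTiter-Glo luminescence after 30 min.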

Assay [8] in a line: qHTS assay to identify small molecule agonists of the AP-1 signaling pathway - cell viability counter screen (AID 1159525). Note: nearly all actives have a fitted effect of over 55% in size. In a few lines: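 ME-180 AP-1-bla, 2500 cells/well, Opti-MEM + 0.5% dialyzed FBS; overnight 37 °C; cpd 15-pt titration, 5 h 37 °C; CellTiter-Glo 30 min RT; luminescence read; normalised to TOAB and DMSO controls.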
The nature of assay [9]: qHTS assay to identify small molecule agonists of the AP-1 signaling pathway (AID 1159526).
Assay [10] deals with Nuclear receptor ROR-gamma (Homo sapiens) (UniProt P51449). Briefly: qHTS assay to identify small molecule antagonists of the retinoid-related orphan receptor gamma (ROR-gamma) signaling pathway (AID 1159521; active = well fitted curve in the direction sought with a large enough effect in the repeat runs; an effect the other way counts as inactive or inconclusive; note: nearly all actives have a fitted effect of over 50% in size; note: potency is the fitted concentration of half-maximal effect). In a few lines:
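Tet-on ROR-gamma CHO cells with ROR response element-luciferase reporter; compounds added 2 hr before 1 uM doxycycline induction, then 16 hr at 37 C. Antagonism scored as decreased ONE-Glo luminescence.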

Turning to `COc1ccc(Cl)cc1C(=O)NCCc1ccc(S(=O)(=O)NC(=O)NC2CCCCC2)cc1`, the Potency entry in assay [1], in assay [7] and in [8] was “inactive” throughout. The outcome in assay [2], in [3], in assay [4], in assay [5], in [6] and in assay [9] was inactive.
Regarding `O=C(O)c1ccc(C(=O)O)cc1`, the Potency entry in [1], in assay [7] and in [8] was “inactive” each time. Besides, the molecule was called inactive in assay [2], in assay [3], in assay [4], in [5], in [6] and in [9].
`O=[N+]([O-])c1ccc(/C=C/c2ccc([N+](=O)[O-])cc2S(=O)(=O)O)c(S(=O)(=O)O)c1`: the Potency result in assay [1], in assay [7] and in assay [8] was “inactive” in each case. In addition, the outcome in assay [2], in [3], in [4], in [5], in assay [6] and in assay [9] was inactive.
As to `CCCC(C)=O`, the Potency entry in assay [1], in assay [7] and in [8] was “inactive” each time. Moreover, the outcome in [2], in [3], in assay [4], in [5], in assay [6] and in assay [9] was inactive.
Regarding `N[C@@H](Cc1cc(I)c(Oc2cc(I)c(O)c(I)c2)c(I)c1)C(=O)O`, the Potency entry in [1], in assay [7] and in assay [8] was “inactive” each time. The molecule was classed as inactive in [2], in [3], in assay [4], in assay [5], in assay [6] and in assay [9].
`C[Si](O[Si](C)(C)C)O[Si](C)(C)C`: the outcome in [2], in [3], in assay [4], in [5], in assay [6] and in assay [9] was inactive. The Potency entry in [7], in assay [10] and in assay [8] was “inactive” each time.
Consider `CCCCCC(N)=O`, for which the Potency entry in assay [1], in assay [7], in assay [10] and in [8] was “inactive” in each case. The result in assay [2], in assay [3], in [4], in assay [5], in assay [6] and in [9] was inactive.
For `O=C(O)c1cc(=O)c2c(OCC(O)COc3cccc4oc(C(=O)O)cc(=O)c34)cccc2o1`, the call in [2], in [3], in assay [4], in [5], in assay [6] and in [9] was inactive. The Potency entry in [7], in assay [10] and in assay [8] was “inactive” in each case.
Consider `CCCCCCOCCO`, for which the Potency entry in assay [1], in assay [7] and in [8] was “inactive” in each case. The outcome in [2], in assay [3], in assay [4], in assay [5], in assay [6] and in [9] was inactive.
As for `CCCCN(CCCC)CCCC`, the Potency entry in [1], in [7] and in assay [8] was “inactive” in each case. For the same molecule, the result in assay [2], in [3], in [4], in assay [5], in [6] and in [9] was inactive.
`CCN(CC)c1ccc(C(=O)c2ccccc2C(=O)O)c(O)c1`: the Potency entry in assay [1], in assay [7], in assay [10] and in assay [8] was “inactive” throughout. Besides, the molecule was called inactive in assay [2], in assay [3], in assay [4], in assay [5], in assay [6] and in assay [9].
As to `c1c[nH]cn1`, the call in [2], in assay [3], in [4], in assay [5], in assay [6] and in assay [9] was inactive. The Potency entry in [7], in assay [10] and in assay [8] was “inactive” in each case.
Take `CCC(O)OCCCOC` (stereo not drawn): the Potency entry in assay [1], in assay [7], in [10] and in assay [8] was “inactive” throughout. Besides, the call in assay [2], in assay [3], in assay [4], in assay [5], in assay [6] and in [9] was inactive.
With `CCCCOC(=O)COc1ccc(Cl)cc1Cl`, the Potency entry in [1], in assay [7] and in assay [8] was “inactive” each time. The outcome in assay [2], in assay [3], in assay [4], in assay [5], in [6] and in assay [9] was inactive. For the same molecule, the Potency in assay [10] is 19.5 µM (active) and inactive.
As for `Cc1ccc2oc(=O)ccc2c1`, the Potency result in assay [1], in [7] and in assay [8] was “inactive” each time. Also, the result in [2], in assay [3], in assay [4], in [6] and in [9] was inactive.
With `OCC(CO)(CBr)CBr`, the Potency result in [1], in assay [7] and in assay [8] was “inactive” throughout. Also, the outcome in [2], in [3], in assay [4], in [6] and in assay [9] was inactive.
Turning to `CN(C)CCC(c1ccc(Cl)cc1)c1ccccn1` (stereo not drawn), the molecule was classed as inactive in assay [2], in assay [3], in assay [4], in assay [5] and in assay [6]. The Potency entry in assay [7] and in [8] was “inactive” in each case.
With `C=C(C)C(=O)Nc1ccc(Cl)c(Cl)c1`, the Potency result in assay [1], in assay [7] and in assay [8] was “inactive” throughout. Besides, the outcome in assay [2], in assay [3], in assay [4], in assay [6] and in assay [9] was inactive.
Regarding `COc1ccc(Nc2ccccc2)c(C)c1`, the Potency result in [1], in [7], in assay [10] and in [8] was “inactive” each time. Further, the outcome in [2], in [4], in assay [5], in [6] and in assay [9] was inactive.
With `O=c1[nH]c(=O)n([C@H]2CCCO2)cc1F`, the molecule was called inactive in [2], in [3], in assay [4], in assay [6] and in assay [9]. Besides, the Potency entry in assay [7] and in assay [8] was “inactive” each time.
In the case of `CCCCCCCCCCCCS`, the Potency entry in [1], in assay [7], in [10] and in [8] was “inactive” in each case. Besides, the result in [2], in assay [4], in assay [5], in [6] and in assay [9] was inactive.
For the molecule `COc1cc(Cc2cnc(N)nc2N)cc(OC)c1OC`, the molecule was classed as inactive in assay [2], in assay [3], in assay [4], in assay [5], in [6] and in assay [9]. Besides, the Potency result in [7] and in [8] was “inactive” throughout.
`Cc1cnc(C(=O)NCCc2ccc(S(=O)(=O)NC(=O)NC3CCCCC3)cc2)cn1`: the outcome in assay [2], in assay [3], in [4], in assay [5], in assay [6] and in assay [9] was inactive. Besides, the Potency entry in assay [7] and in assay [8] was “inactive” in each case.
On to `CCCCC(CC)COC(=O)C(C#N)=C(c1ccccc1)c1ccccc1` (stereo not drawn), for which the call in assay [2], in [3], in [4], in assay [5], in assay [6] and in assay [9] was inactive. The Potency entry in [7] and in [8] was “inactive” throughout.
`C=CCNC(N)=S`: the outcome in [2], in [3], in [4], in assay [5], in assay [6] and in assay [9] was inactive. Further, the Potency result in assay [7] and in assay [8] was “inactive” throughout.
